Experiment [1] in a line: NCI Yeast Anticancer Drug Screen. Data for the rad50 strain (AID 155).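 Also: 0% = growth of vehicle-only cultures of the same strain.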 To be noted: S. cerevisiae rad50 strain growth inhibition, stronger effect = higher value. The method in brief: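 Genetically altered yeast (DNA repair pathway); compound treatment; growth inhibition vs vehicle ctrl.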
A short description of experiment [2]: NCI Yeast Anticancer Drug Screen. Data for the mec2-1 strain (AID 157). Conditions: S. cerevisiae mec2-1 strain, stronger effect = higher value. A digest of the protocol: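 Each compound was tested on mec2-1 yeast, a strain altered in DNA damage repair or cell cycle control. Growth inhibition is reported relative to vehicle.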
Experiment [3] in a line: NCI Yeast Anticancer Drug Screen. Data for the sgs1 mgt1 strain (AID 161).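 Also: 0% = growth of cultures given vehicle only.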 Conditions: S. cerevisiae sgs1 mgt1 strain, stronger effect = higher value. The method in brief: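 Genetically altered yeast, compound exposure, growth inhibition relative to vehicle.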
A short description of experiment [4]: NCI Yeast Anticancer Drug Screen. Data for the cln2 rad14 strain (AID 165).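 Also: 0% = growth equal to vehicle treated cultures.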 Conditions: S. cerevisiae cln2 rad14 strain, stronger effect = higher value. The method in brief: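 Test compounds were added to cln2 rad14 yeast cultures; inhibition of growth was then determined by comparison with vehicle treatment.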
Experiment [5] is described as follows: NCI Yeast Anticancer Drug Screen. Data for the bub3 strain (AID 167). To be noted: S. cerevisiae bub3 mutant strain, stronger effect = higher value. The method in brief: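 Yeast carrying a defined mutation is treated with each compound, and growth is compared with that of vehicle-exposed cells to give inhibition.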
Experiment [6] can be described thus: NCI Yeast Anticancer Drug Screen. Data for the mlh1 rad18 strain (AID 175). To be noted: S. cerevisiae mlh1 rad18 strain growth inhibition, stronger effect = higher value. The method in brief:
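Inhibition values reflect reduced growth of mutant yeast versus vehicle-treated controls following compound exposure; the mutations affect DNA damage repair.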

[7] abbreviates: at 5.0 µM (retest, dose inferred, filed as 0.5).
The mark [8] stands for this setting: at 50.0 µM (retest, dose inferred, filed as 5.0).

These results are taken from PubChem BioAssay (NCI).

Compounds without any hit were thinned out: in the full panel of roughly 79,000, 15% have a hit. A number with no mark means an inactive call. The source made the active and inactive calls. Rule as the data show it: active = growth inhibition above about 70%; inactive = the rest.

For the compound `CCCCCCC(=O)OCc1ccc(-c2ccccc2)cc1`, the growth inhibition is 97% (active) in experiment [1] (setting [7]); 99% (active) in experiment [1] (setting [8]); 99% (active) in experiment [1] (at 50.0 µM); 98% (active) in experiment [2] (setting [7]); 100% (active) in experiment [2] (setting [8]); 99.4% (active) in experiment [2] (at 50.0 µM). The growth inhibition in experiment [3] (setting [7]) was 95% (active); in experiment [3] (setting [8]), 100% (active); in experiment [3] (at 50.0 µM) it was 99.3% (active); in experiment [4] (setting [7]) it was 26%; in experiment [4] (setting [8]), 94% (active); in experiment [4] (at 50.0 µM) it was 99% (active). The growth inhibition in experiment [5] (setting [7]) was 70% (active); in experiment [5] (setting [8]), 99% (active); in experiment [5] (at 50.0 µM) it was 99.2% (active); in experiment [6] (setting [7]), 99% (active); in experiment [6] (setting [8]), 99% (active); in experiment [6] (at 50.0 µM), 99.2% (active).

For `Cc1ccc(/C=C2\CCCc3ccccc3C2=O)cc1`, the growth inhibition was 0% in experiment [1] (setting [7]); 7% in experiment [1] (setting [8]); 51.3% in experiment [1] (at 50.0 µM); 7% in experiment [2] (setting [7]); 23% in experiment [2] (setting [8]); 7.9% in experiment [2] (at 50.0 µM). Besides, the growth inhibition is 8% in experiment [3] (setting [7]); 33% in experiment [3] (setting [8]); 55.8% in experiment [3] (at 50.0 µM); -11% in experiment [4] (setting [7]); -11% in experiment [4] (setting [8]); 11.3% in experiment [4] (at 50.0 µM). Moreover, the growth inhibition in experiment [5] (setting [7]) is 59%; in experiment [5] (setting [8]) it was 81% (active); in experiment [5] (at 50.0 µM) it was 72.3% (active); in experiment [6] (setting [7]), 7%; in experiment [6] (setting [8]) it was 23%; in experiment [6] (at 50.0 µM) it was 55.1%.

For the compound `COC1(OC)CNC(C(=O)O)C1` (centres undefined), the growth inhibition in experiment [1] (setting [7]) is -154%; in experiment [1] (setting [8]), -139%; in experiment [1] (at 50.0 µM), 19.1%; in experiment [2] (setting [7]), -44%; in experiment [2] (setting [8]), -45%; in experiment [2] (at 50.0 µM) it was 2.65%. Moreover, the growth inhibition in experiment [3] (setting [7]) is -66%; in experiment [3] (setting [8]), -59%; in experiment [3] (at 50.0 µM) it was 18.2%; in experiment [4] (setting [7]), -54%; in experiment [4] (setting [8]), -49%; in experiment [4] (at 50.0 µM), 2.4%. In addition, the growth inhibition was -71% in experiment [5] (setting [7]); -66% in experiment [5] (setting [8]); 21.4% in experiment [5] (at 50.0 µM); -141% in experiment [6] (setting [7]); -111% in experiment [6] (setting [8]); 13.3% in experiment [6] (at 50.0 µM).

Regarding `CCOC(=O)NCCCc1ccc2oc3ccccc3c2c1`, the growth inhibition is -1% in experiment [1] (setting [7]); 97% (active) in experiment [1] (setting [8]); 81.6% (active) in experiment [1] (at 50.0 µM); -3% in experiment [2] (setting [7]); 98% (active) in experiment [2] (setting [8]); 19.6% in experiment [2] (at 50.0 µM). Moreover, the growth inhibition is -3% in experiment [3] (setting [7]); 97% (active) in experiment [3] (setting [8]); 90.8% (active) in experiment [3] (at 50.0 µM); 1% in experiment [4] (setting [7]); 95% (active) in experiment [4] (setting [8]); -12.7% in experiment [4] (at 50.0 µM). The growth inhibition was 9% in experiment [5] (setting [7]); 98% (active) in experiment [5] (setting [8]); 19.8% in experiment [5] (at 50.0 µM); -1% in experiment [6] (setting [7]); 97% (active) in experiment [6] (setting [8]); 57.9% in experiment [6] (at 50.0 µM).

As to `C=CCNC(=O)NC1=CSC2=NC(=O)C3(NN12)c1ccccc1-c1ccccc13`, the growth inhibition in experiment [1] (setting [7]) is -1%; in experiment [1] (setting [8]), 50%; in experiment [1] (at 50.0 µM), 76.7% (active); in experiment [2] (setting [7]), -13%; in experiment [2] (setting [8]), 48%; in experiment [2] (at 50.0 µM), 68.2%. Moreover, the growth inhibition was -2% in experiment [3] (setting [7]); 63% in experiment [3] (setting [8]); 82.5% (active) in experiment [3] (at 50.0 µM); 0% in experiment [4] (setting [7]); 83% (active) in experiment [4] (setting [8]); 73.4% (active) in experiment [4] (at 50.0 µM). In addition, the growth inhibition in experiment [5] (setting [7]) was -6%; in experiment [5] (setting [8]) it was 66%; in experiment [5] (at 50.0 µM), 76.4% (active); in experiment [6] (setting [7]), -6%; in experiment [6] (setting [8]), 64%; in experiment [6] (at 50.0 µM), 82.1% (active).

In the case of `Nc1ccc(/C=C/c2ccccc2)cc1`, the growth inhibition in experiment [1] (setting [7]) is 3%; in experiment [1] (setting [8]), 61%; in experiment [1] (at 50.0 µM), 87.5% (active); in experiment [2] (setting [7]), -9%; in experiment [2] (setting [8]) it was 33%; in experiment [2] (at 50.0 µM) it was 80.3% (active). Also, the growth inhibition is -2% in experiment [3] (setting [7]); 47% in experiment [3] (setting [8]); 81.5% (active) in experiment [3] (at 50.0 µM); -10% in experiment [4] (setting [7]); 45% in experiment [4] (setting [8]); 82.8% (active) in experiment [4] (at 50.0 µM). For the same compound, the growth inhibition was -2% in experiment [5] (setting [7]); 44% in experiment [5] (setting [8]); 95.5% (active) in experiment [5] (at 50.0 µM); 3% in experiment [6] (setting [7]); 73% (active) in experiment [6] (setting [8]); 94% (active) in experiment [6] (at 50.0 µM).

As to `C(C#Cc1ccccc1)#CCc1ccccc1`, the growth inhibition in experiment [1] (setting [7]) is 2%; in experiment [1] (setting [8]) it was 17%; in experiment [1] (at 50.0 µM) it was 19%; in experiment [2] (setting [7]) it was 7%; in experiment [2] (setting [8]), 16%; in experiment [2] (at 50.0 µM), 28.9%. Further, the growth inhibition in experiment [3] (setting [7]) was 1%; in experiment [3] (setting [8]), 39%; in experiment [3] (at 50.0 µM), 54.6%; in experiment [4] (setting [7]) it was 1%; in experiment [4] (setting [8]) it was 7%; in experiment [4] (at 50.0 µM), 6.5%. Besides, the growth inhibition in experiment [5] (setting [7]) was 1%; in experiment [5] (setting [8]) it was 13%; in experiment [5] (at 50.0 µM), 47.2%; in experiment [6] (setting [7]), -1%; in experiment [6] (setting [8]) it was 21%; in experiment [6] (at 50.0 µM) it was 74.1% (active).

Regarding `CCOC(=O)C(=CNC(=S)Nc1c(CC)cccc1C(C)(C)C)C(=O)OCC`, the growth inhibition is 6% in experiment [1] (setting [7]); 74% (active) in experiment [1] (setting [8]); 85.2% (active) in experiment [1] (at 50.0 µM); -13% in experiment [2] (setting [7]); 44% in experiment [2] (setting [8]); 75.5% (active) in experiment [2] (at 50.0 µM). In addition, the growth inhibition was -2% in experiment [3] (setting [7]); 27% in experiment [3] (setting [8]); 77% (active) in experiment [3] (at 50.0 µM); 1% in experiment [4] (setting [7]); 52% in experiment [4] (setting [8]); 76.3% (active) in experiment [4] (at 50.0 µM). The growth inhibition in experiment [5] (setting [7]) is -11%; in experiment [5] (setting [8]), 58%; in experiment [5] (at 50.0 µM) it was 84.2% (active); in experiment [6] (setting [7]) it was -11%; in experiment [6] (setting [8]) it was 67%; in experiment [6] (at 50.0 µM), 86.8% (active).
